Screen size: about 1,100 compounds; about 940 (85%) were called active. So high a share suggests a set chosen from earlier hits. The list is a sample of the results. Unmarked numbers belong to inactive results.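 How the source made its calls: active means inhibition exceeding 3 SD of buffer-only control wells (cut at about 26% in these data); inactive means the rest.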
Assay: carbachol calcium response changes in non-induced cells, primary screen, counter-screen for RGS4 activator project, cell-based, HEK293 M3R, non-induced RGS4, Fluo-4 calcium (AID 602283);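 further: percent drop in integrated peak-minus-baseline over baseline Fluo4 ratio after carbachol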
Settings: HEK293 M3R non-induced RGS4, Fluo4 calcium flux, at 10 µM, active compounds read high, after carbachol challenge at its EC90
With `COc1cc(/C=C(\C#N)c2nc3ccccc3[nH]2)ccc1O` the inhibition was 61.3% (active).
With `COc1ccc(CN2CCCC(C(=O)c3ccc(Cl)cc3)C2)cc1Cn1cncn1` (stereo not given) the inhibition was 68.8% (active).
For `COc1ccccc1C(CNC(=O)c1cccc(NS(=O)(=O)c2ccc(Br)cc2)c1)N(C)C` (stereo not given), the inhibition was 51.3% (active).
In the case of `CCOc1ccc(C(CC(=O)O)NC(=O)COc2ccccc2)cc1` (stereo not given), the inhibition was 0% [the number is a placeholder, only the call stands].
With `Cc1cccc(-c2nc3ccc(C(=O)NCCN4CCN(C)CC4)cc3nc2-c2cccc(C)c2)c1` the inhibition was 93.8% (active).
In the case of `Cc1ccnc(SCCn2c(N(C)Cc3ccccc3)nc3c2c(=O)n(C)c(=O)n3C)n1`, the inhibition was 28.3% (active).
For `CCCCCC(O)(CCN1CCCCC1)c1ccccc1` (stereo not given), the inhibition was 95.3% (active).
With `Cc1cc2oc3ccc(NCCC4CCCN4C)cc3c(=O)c2cc1C` (stereo not given) the inhibition was 87.8% (active).
In the case of `CN(C)CCOc1ccc(Cl)cc1C(C)(C)C`, the inhibition was 47.8% (active).
With `CN(C)c1ccc(/C=C2\NC(=S)N(Cc3ccccc3)C2=O)cc1` the inhibition was 62.8% (active).
With `N=c1c2c3c(sc2nc2n1CCCCC2)CCCC3` the inhibition was 55.8% (active).
With `Cc1ccccc1C(OCCN(C)C)C1CCCCC1` (stereo not given) the inhibition was 95.3% (active).
In the case of `OCCC1CN(Cc2ccc3nsnc3c2)CCN1C1CCCC1` (stereo not given), the inhibition was 43.8% (active).
For `COc1cccc(/C=N/Nc2cc(C)nc(-c3ccccc3O)n2)c1O`, the inhibition was 85.8% (active).
In the case of `COc1ccc(CN(C)C(=O)c2cc(-c3ccc(C)cc3C)nc3ccccc23)c(OC)c1OC`, the inhibition was 51.3% (active).
For `CCc1ccccc1NC(=O)[C@@H]1CCC(=O)N1C1OC(=O)c2c1ccc(OC)c2OC` (stereo not given in full), the inhibition was 0% [the number is a placeholder, only the call stands].
With `OC(CN=c1sc2ccccc2n1CC(O)COc1ccccc1)COc1ccccc1` (stereo not given) the inhibition was 92.8% (active).
In the case of `O=C(CN1CCCCCC1)Nc1ccc(S(=O)(=O)N2CCCCC2)cc1`, the inhibition was 83.8% (active).
In the case of `Cc1nn(C)cc1N1C(=O)c2cccc3c(N)ccc(c23)C1=O`, the inhibition was 101% (active).
For `COc1ccc(/C=C(\C#N)c2c[nH]c3ccccc23)cc1`, the inhibition was 70.8% (active).
In the case of `CCC1CCCCN1CCCNC(=O)c1cc2c(Cl)nc3ccccc3c2s1` (stereo not given), the inhibition was 71.8% (active).
For `CC(C)C(c1nnnn1CCc1ccccc1)N1CCN(C(=O)c2ccco2)CC1` (stereo not given), the inhibition was 25.8% (active).
With `Cc1ccc(C)c(N2CCN(C(=O)CCCn3c(=O)c4cccn4c4cccnc43)CC2)c1` the inhibition was 55.3% (active).
In the case of `Cc1nc(N2CCN(c3ccccn3)CC2)c2c(C)c(C(=O)Nc3ccc(F)cc3)sc2n1`, the inhibition was 72.8% (active).
For `Cc1ccc(OS(=O)(=O)c2ccc(-c3csc(C)n3)s2)c(C)c1`, the inhibition was 33.8% (active).
In the case of `S=c1[nH]nc(-c2ccc(Cl)cc2)n1CC1CCCO1` (stereo not given), the inhibition was 0% [the number is a placeholder, only the call stands].
In the case of `CCC1C=C(c2ccccc2)C=CN=C1N(CC)CC` (stereo not given), the inhibition was 83.8% (active).
With `Cc1cccc(-c2nc(Nc3ccc(O)cc3)c3ccccc3n2)c1` the inhibition was 35.3% (active).
With `O=C(Cn1c(N2CCN(C/C=C/c3ccccc3)CC2)nc2ccccc21)c1ccccc1` the inhibition was 91.8% (active).
For `CCOC(=O)C1=C(NC(=S)NC(=O)c2ccccc2)c2ccccc2CC1(C)C`, the inhibition was 61.3% (active).
In the case of `Cc1oc2c(F)c(F)c(F)c(F)c2c1S(=O)(=O)Nc1cccc(C(F)(F)F)c1`, the inhibition was 88.8% (active).
For `Cc1ccc(OCCCCN2CCCCC2)c(Br)c1`, the inhibition was 0% [the number is a placeholder, only the call stands].
With `COc1cccc(CNC(=O)CCC2CCCN(Cc3ccc(OC(F)F)cc3)C2)c1` (stereo not given) the inhibition was 83.8% (active).
In the case of `Cc1ccc(N2C(=O)CC(Nc3cccc4ccccc34)C2=O)cc1` (stereo not given), the inhibition was 0% [the number is a placeholder, only the call stands].
For `CCc1c(C)sc(NC(=O)c2ccc(Br)o2)c1C(=O)OC`, the inhibition was 0% [the number is a placeholder, only the call stands].
With `O=S(=O)(c1ccc(Br)cc1)n1ccc2ccccc21` the inhibition was 36.8% (active).
With `COc1ccc(C(=O)Nc2nc(-c3ccc(S(=O)(=O)N4CCOCC4)cc3)cs2)cc1` the inhibition was 36.3% (active).
For `Oc1ccccc1N1CCN(c2ncnc3sc(-c4ccccc4)cc23)CC1`, the inhibition was 26.3% (active).
With `CCOC(=O)c1c(NC(=O)NC(C)(C)C)sc2c1CCN(C)C2` the inhibition was 0% [the number is a placeholder, only the call stands].
With `CN1CCN(C(=O)N2c3ccccc3CCc3ccccc32)CC1` the inhibition was 57.3% (active).
For `Cc1ccc(SCC(=O)c2cc(C)c(OC(=S)N(C)C)c(C)c2)cc1`, the inhibition was 42.8% (active).
For `COc1ccc(C(=O)NC2CCCc3c2cnn3-c2cccc(C)c2C)c(OC)n1` (stereo not given), the inhibition was 64.8% (active).
With `C#CC(CCN1CCCCC1)(OC)c1ccccc1` (stereo not given) the inhibition was 63.8% (active).
With `COc1ccc(-c2cc(C(=O)N(C)Cc3ccccc3)c3ccccc3n2)cc1` the inhibition was 72.3% (active).
With `CCCN(CCc1ccccc1)C1CCc2c(O)cccc2C1` (stereo not given) the inhibition was 34.8% (active).
For `O=C(c1cccs1)C1C(c2ccc(Br)cc2)NC(=S)NC1(O)C(F)(F)F` (stereo not given), the inhibition was 90.8% (active).
With `CN(C)S(=O)(=O)N1CCC(Oc2cccc(C(=O)NCCCC3CCCC3)c2)CC1` the inhibition was 61.8% (active).
In the case of `COc1cccc(-c2cc3nc4c(c(N5CCC6(CC5)OCCO6)n3n2)CCCC4)c1`, the inhibition was 31.8% (active).
For `Cc1ccc(C)c(N2CCN(C(=O)CCCCCn3c(=S)[nH]c4ccc(N5CCOCC5)cc4c3=O)CC2)c1`, the inhibition was 52.8% (active).
For `COC(=O)c1ccc(CN2CCC(CO)(Cc3ccc(OC)cc3)CC2)cc1`, the inhibition was 70.8% (active).
